In PubChem BioAssay (NCI) one finds growth data, which are given here for eight compounds.

This is part of a sample that, as a whole, favours compounds with a hit. Of some 83,000 tested, about 20% had one in any assay.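 Testing used 96-well plates and a 48-hour single-concentration exposure. Example: -40 means 40% of the starting cells died.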 A number with no mark means an inactive call. Calls of active or inactive are those of the source. How the source made its calls: active means growth percent below 10; inactive means the rest.

Among the test systems are NCI-H23 lung; NCI-H226 lung; NCI-H322M lung; HOP-62 NSCLC; NCI-H460 lung; HOP-92 NSCLC; NCI-H522 lung; A549/ATCC NSCLC; 786-0 renal; COLO 205 colon; DU-145 prostate; K-562 leukemia; MALME-3M melanoma; MDA-MB-231 breast; RXF 393 renal; SF-268 CNS; SF-295 CNS; SF-539 CNS; UACC-257 melanoma; M14 melanoma.
What all share (experiment): NCI-60 one-dose screen, 48 h (100 = growth as untreated, 0 = no growth, -100 = all killed)
Holding throughout (settings): 10 µM unless noted

Regarding `CCCCOc1ccc(/C=N/Nc2cc(C)nc3ccc(Cl)cc23)cc1`, the growth was 60% in the assay on NCI-H23 lung; 88.9% in the assay on NCI-H226 lung; 51.6% in the assay on NCI-H322M lung; 27.1% in the assay with HOP-62 NSCLC; -62.8% (active) in the assay on NCI-H460 lung; 68.7% with HOP-92 NSCLC. For the same compound, the growth in the assay with NCI-H522 lung is -25.4% (active); in the assay on A549/ATCC NSCLC it was 10.1%; with 786-0 renal it was -80.9% (active); in the assay on COLO 205 colon, -66.6% (active); with DU-145 prostate it was 3.96% (active); in the assay on K-562 leukemia, -21.7% (active). For the same compound, the growth was -77% (active) in the assay with MALME-3M melanoma; -49.5% (active) in the assay with MDA-MB-231 breast; -84.2% (active) in the assay on RXF 393 renal; 64.9% in the assay with SF-268 CNS; -83.6% (active) in the assay on SF-295 CNS; -80.5% (active) in the assay with SF-539 CNS. For the same compound, the growth with UACC-257 melanoma was 84.1%; in the assay with M14 melanoma it was -25.2% (active).

Turning to `C=C(C)[C@@H]1CC[C@]2(C(=O)NCC(=O)OC)CC[C@]3(C)[C@H](CC[C@@H]4[C@@]5(C)Cc6c([nH]c7ccccc67)C(C)(C)[C@@H]5CC[C@]43C)[C@@H]12`, the growth in the assay with NCI-H23 lung is 68.6%; with NCI-H226 lung, 63.5%; with NCI-H322M lung, 85.8%; in the assay on HOP-62 NSCLC, 82.8%; with NCI-H460 lung, 74.6%; in the assay on HOP-92 NSCLC, 91.1%. Further, the growth with NCI-H522 lung is 60.5%; with A549/ATCC NSCLC, 60.7%; in the assay with 786-0 renal, 75%; with COLO 205 colon, 86.1%; in the assay on DU-145 prostate, 83.8%; in the assay on K-562 leukemia, 44.9%. Moreover, the growth with MALME-3M melanoma is 93.9%; in the assay on MDA-MB-231 breast it was 82.2%; in the assay on RXF 393 renal, 76%; with SF-268 CNS, 74.7%; in the assay with SF-295 CNS, 76.7%; in the assay on SF-539 CNS, 85.1%. The growth with UACC-257 melanoma was 75.7%; with M14 melanoma, 89.5%.

Regarding `CCNC(=S)NNC(=O)c1cc2ccc1CCc1ccc(cc1)CC2`, the growth in the assay with NCI-H23 lung was 97.7%; in the assay on NCI-H226 lung, 106%; in the assay with NCI-H322M lung, 95.1%; with HOP-62 NSCLC, 101%; in the assay on NCI-H460 lung, 103%; with HOP-92 NSCLC it was 97.2%. Also, the growth with NCI-H522 lung is 92.7%; in the assay with A549/ATCC NSCLC, 101%; in the assay on 786-0 renal, 106%; with COLO 205 colon, 107%; in the assay with DU-145 prostate, 103%; in the assay with K-562 leukemia, 100%. Further, the growth in the assay on MALME-3M melanoma is 101%; in the assay with MDA-MB-231 breast, 100%; with RXF 393 renal it was 109%; in the assay with SF-268 CNS, 95.4%; with SF-295 CNS, 93.2%; with SF-539 CNS, 101%. In addition, the growth in the assay on UACC-257 melanoma was 109%; with M14 melanoma it was 95%.

Turning to `CCOC(=O)c1c(C)nc2c(c1N)C(=O)C(=O)N2Cc1ccc(C(F)(F)F)cc1`, the growth was 69.8% in the assay on NCI-H23 lung; 73.2% in the assay on NCI-H226 lung; 97.3% with NCI-H322M lung; 60.5% in the assay on HOP-62 NSCLC; 93.7% in the assay with NCI-H460 lung; 50.3% with HOP-92 NSCLC. For the same compound, the growth was 31% with NCI-H522 lung; 84.3% with A549/ATCC NSCLC; 33.9% with 786-0 renal; 101% with COLO 205 colon; 84.5% with DU-145 prostate; 36.2% with K-562 leukemia. For the same compound, the growth in the assay on MALME-3M melanoma is 59.3%; in the assay with MDA-MB-231 breast it was 75.6%; with RXF 393 renal it was 58.7%; in the assay on SF-268 CNS, 59.7%; with SF-295 CNS it was 81%; in the assay with SF-539 CNS it was 52.6%. In addition, the growth with UACC-257 melanoma is 74.2%; with M14 melanoma, 53%.

With `COc1ccc2c(/C=C3/C(=O)NC(=S)NC3C)cc(=O)oc2c1` (stereo not given), the growth in the assay with NCI-H23 lung was 98.9%; in the assay with NCI-H226 lung, 96.7%; in the assay on NCI-H322M lung, 93.1%; with HOP-62 NSCLC, 92.8%; in the assay on NCI-H460 lung, 105%; in the assay on HOP-92 NSCLC it was 93%. The growth in the assay on NCI-H522 lung is 82.3%; with A549/ATCC NSCLC, 88.9%; with 786-0 renal it was 95.8%; in the assay on COLO 205 colon it was 101%; in the assay with DU-145 prostate, 108%; in the assay on K-562 leukemia, 98.1%. Moreover, the growth was 99.4% in the assay with MALME-3M melanoma; 103% with MDA-MB-231 breast; 98.4% in the assay on RXF 393 renal; 89.4% in the assay on SF-268 CNS; 97.9% in the assay on SF-295 CNS; 101% in the assay with SF-539 CNS. The growth in the assay with UACC-257 melanoma is 83.5%; with M14 melanoma, 109%.

Consider `COc1ccccc1OCC(=O)N1CCCCCC1`, for which the growth in the assay on NCI-H23 lung was 92.8%; in the assay on NCI-H226 lung it was 92.1%; with NCI-H322M lung, 105%; in the assay with HOP-62 NSCLC it was 104%; in the assay with NCI-H460 lung it was 105%; in the assay with HOP-92 NSCLC, 82.8%. Also, the growth with NCI-H522 lung is 96%; with A549/ATCC NSCLC it was 92.1%; with 786-0 renal, 117%; with COLO 205 colon it was 110%; with DU-145 prostate, 107%; with K-562 leukemia it was 83.3%. Also, the growth with MALME-3M melanoma was 89.2%; in the assay on MDA-MB-231 breast it was 113%; with RXF 393 renal, 97%; in the assay with SF-268 CNS it was 108%; with SF-295 CNS it was 106%; in the assay with SF-539 CNS it was 104%. Moreover, the figures for the growth in the assay on UACC-257 melanoma and with M14 melanoma were 93.3% and 119%, respectively.

Consider `COc1ccc2c(c1)OC13Oc4cc(OC)ccc4C=C1CCCC3=C2`, for which the growth with NCI-H23 lung was 48.3%; in the assay with NCI-H226 lung, 64.1%; in the assay on NCI-H322M lung it was 80.8%; in the assay with HOP-62 NSCLC, 41.4%; in the assay with NCI-H460 lung, 14.3%; with HOP-92 NSCLC, 26.6%. Besides, the growth in the assay with NCI-H522 lung is 20.4%; with A549/ATCC NSCLC, 75%; in the assay with 786-0 renal, 38.7%; in the assay on COLO 205 colon it was -9.95% (active); with DU-145 prostate it was 33.9%; in the assay on K-562 leukemia, 23.5%. The growth in the assay with MALME-3M melanoma is 70.3%; with MDA-MB-231 breast it was 32%; in the assay on RXF 393 renal, 16%; in the assay on SF-268 CNS, 38.5%; in the assay on SF-295 CNS, 78.6%; in the assay on SF-539 CNS it was 84.5%. The growth with UACC-257 melanoma was 52.5%; with M14 melanoma, 31.5%.

Regarding `CCc1c(Nc2ccc(C)cc2)[nH]c(N)nc1=S`, the growth in the assay on NCI-H23 lung is 97%; with NCI-H226 lung, 95.3%; in the assay with NCI-H322M lung, 106%; with HOP-62 NSCLC, 98.1%; in the assay with NCI-H460 lung, 106%; in the assay on HOP-92 NSCLC, 108%. The growth is 96.9% with NCI-H522 lung; 101% with A549/ATCC NSCLC; 104% in the assay on 786-0 renal; 109% with COLO 205 colon; 104% with DU-145 prostate; 115% in the assay on K-562 leukemia. In addition, the growth with MALME-3M melanoma is 103%; in the assay with MDA-MB-231 breast, 98.8%; with RXF 393 renal it was 113%; with SF-268 CNS, 103%; in the assay on SF-295 CNS, 96.2%; in the assay on SF-539 CNS, 103%. The growth in the assay with UACC-257 melanoma was 104%; in the assay on M14 melanoma, 98.7%.
